# Reference: ChEMBL document CHEMBL4513216, “Probing the Open Global Health Chemical Diversity Library for Multistage-Active Starting Points for Next-Generation Antimalarials” (ACS Infect Dis, 2020)
# Out of some 69,000 compounds screened, about 8,600 (12%) showed an effect of 50% or more. The sample as a whole holds a higher share of strong results than the screen did.
# Test system: Plasmodium berghei
# Assay: Screen against P. berghei liver stage (PbLuc), transformed with Luciferase, at 10uM
# Format: functional, HepG2
# Conditions: tested at 10 uM
row,Compound,INHIBITION
1,Clc1ccccc1CN1CCCC(c2nnc(-c3cnccn3)o2)C1 (stereo not given),2.71%
2,CCNc1cc2c(nn1)CCN(C(=O)C1CCc3ccccc31)C2 (stereo not given),11.2%
3,Cn1nc(C(=O)N2CCOCC2)cc1C(=O)Nc1cc(Cl)cc(Cl)c1,45.9%
4,Cc1ccc(-c2nc(CN3CCOC(Cn4cccn4)C3)no2)cc1 (stereo not given),-13.5%
5,CCCN1CCC(CC(=O)N[C@H](C(=O)O)c2cccc(F)c2F)CC1,53%
6,COCCN1CCCC(Cc2ccc(N3CCOCC3)nn2)C1 (stereo not given),-0.902%
7,CCc1csc(C2CCCN(C(=O)c3ccnc(N(C)C)c3)C2)n1 (stereo not given),27.6%
8,COc1ccc(C[C@H]2CN(C(=O)c3ccn(C)n3)CC[C@H]2OC)cc1,-7.28%
9,NC(=O)[C@@H]1CCCN1C(=O)c1csc(-c2ccc(C(F)(F)F)cc2)n1,28.4%
10,Cc1nnc2n1CCN(C(=O)c1cn(-c3ccc(F)cc3)nn1)C2,-6.39%
11,NC(=O)c1cn(CC2CC2)c(C2CC2)n1,-2.03%
12,CC(C)NC(=O)CC(C)NCc1ccc(F)cc1Cl (stereo not given),53.6%
13,Cc1nn(C)c(C)c1C1CCCN1CC(=O)NCc1ccccn1 (stereo not given),26.5%
14,O=c1cc(CN2CCCC(CCc3c(F)cccc3F)C2)[nH]c(=O)[nH]1 (stereo not given),58.5%
15,CS(=O)(=O)NCc1nnc2n1CCN(Cc1cccs1)CC2,34.6%
16,c1ccc(-c2cc(CN3CCC(c4ccn[nH]4)CC3)on2)cc1,73.5%
17,NCC1Cc2cc(Cl)cc(-c3cncc(C(=O)N4CCCCC4)n3)c2O1 (stereo not given),24.8%
18,COc1cccc(CC(=O)N2CC[C@@H]3[C@H](CC2)N(C)CCS3(=O)=O)c1,45.4%
19,Fc1ccc(N2CCN(CCCc3cn[nH]c3)CC2)cc1,31.6%
20,CN(C(=O)C(c1c(F)cccc1Cl)N(C)C)c1nccs1 (stereo not given),66.5%
21,CN(C)S(=O)(=O)N1CCC2(COCc3cnc(-c4ccccc4)nc32)C1 (stereo not given),29.7%
22,CC(C)NC(=O)[C@@H]1C[C@H]2OCC[C@H]2N(Cc2ccc3ccccc3n2)C1,19.4%

row,Compound,INHIBITION
1,CC(=O)N1CCC(c2ccnc(Nc3ccc(C)cn3)n2)C1 (stereo not given),-55%
2,CCc1cc(N[C@@H](CC(C)C)C(N)=O)n2nc(C)c(C)c2n1,47.7%
3,O=C(COCCOc1ccccc1)NC1CCN(c2ccccn2)CC1,-10.7%
4,Cc1cc(C(=O)NCc2ccc(F)cc2)nc(C2CCCN2C)n1 (stereo not given),-3.31%
5,CC(c1c(F)cccc1F)N1CCN(Cc2nccn2C)CC1 (stereo not given),19.2%
6,CCCN(Cc1nc(-c2ccc(F)c(OC)c2)oc1C)CC1CCCO1 (stereo not given),-12.1%
7,Cc1cccc(-n2cc(CNc3ncnc4c3CCNCC4)cn2)c1,16%
8,Cc1cc(NC(=O)N2CCN(C)CC2C)n(C)n1 (stereo not given),40.5%
9,Cc1cc(CN2C[C@@H]3COC[C@H](C(=O)N4CCCCO4)[C@@H]3C2)oc1C,45.1%
10,Cc1nn(C)c(N2CCOCC2)c1CNC1CCc2cc(F)ccc21 (stereo not given),6%
11,N#Cc1cccc(CN2C[C@@H]3CN(c4ncccn4)C[C@@H]3C2)c1,8.66%
12,O=C(NCc1ccc(C(=O)O)o1)c1ccc(F)cc1,51.1%
13,CCS(=O)(=O)N1C[C@H]2CN(Cc3ccc(OC)cc3)C(=O)[C@H]2C1,-12.2%
14,Cn1nccc1C(=O)N1Cc2ccccc2OC2(CCOCC2)C1,29.2%
15,Cc1c(C(=O)NCCCS(C)(=O)=O)cccc1-c1ccccn1,-12.1%
16,Cc1cc(C)nc(N2CCOC(c3cc(CCO)[nH]n3)C2)n1 (stereo not given),2.99%
17,CS(=O)(=O)NCc1noc2c1CN(C(=O)C1CC1)CC2,30.3%
18,COc1cccc(CN(Cc2ccco2)Cc2[nH]cnc2C)c1,87.7%
19,CCn1cnnc1C1CCN(C(=O)c2cccc(N(C)C)c2)CC1,39.7%
20,CCN1CC2(CCC1=O)CCN(C(=O)C(O)c1cccc(Cl)c1)CC2 (stereo not given),71.1%
21,O=C(CN1CCC(c2ccnn2CCO)CC1)NCC1CCCCC1,-17.6%
22,O=C(NC1CC1)N1CCC2(CC1)C(=O)NCCN2Cc1ccccc1,30.9%

row,Compound,INHIBITION
1,Cn1cc(C(=O)N2CCN(Cc3ccsc3)CC2)cn1,-2.825%
2,COc1cccc(CNC(=O)c2cc(C)nc(N3CCCCC3)n2)c1,4.97%
3,Cc1cnc(N2CC[C@@]3(O)CCCC[C@H]3C2)nc1-c1ccnn1C,30.4%
4,CCC(NC(=O)CCCN1CCCCC1)c1cn2cccnc2n1 (stereo not given),37.7%
5,COc1ccc2nc(CNC(=O)c3cc(C(C)C)on3)[nH]c2c1,27.5%
6,O=C(Cc1ccc(S(=O)(=O)C(F)F)cc1)N1CCC1,43.9%
7,COCCN1CCN(c2ncnc3nc(C)cc(C)c23)CC1,-14.1%
8,COC(=O)CC(NC(=O)c1ccc(OC)cc1OC)c1cccs1 (stereo not given),7.08%
9,CCN(CC)S(=O)(=O)CC(=O)N1CCc2ccc(C)cc21,57.5%
10,CC(=O)N1CCC(C(=O)NC(C)c2cccc(OC(F)F)c2)CC1 (stereo not given),58.3%
11,CN(Cc1ccccn1)C(C(=O)O)c1ccc2c(c1)OCO2 (stereo not given),40.3%
12,Cc1cc(N2CCN(Cc3nccn3C)CC2)cc(C)n1,4.92%
13,Cc1nc2ccccc2nc1CN1CCOC(Cn2cccn2)C1 (stereo not given),26.5%
14,Cc1ccc2c(c1)C1(CC2)CCN(c2nncs2)CC1,56.8%
15,Cc1cccc(-c2noc(Cn3nc(C(N)=O)ccc3=O)n2)c1,56%
16,CCOc1cc(=O)n2c(c1C(=O)OCc1ccc(OC)cc1)CCCC2,27.6%
17,CN(C)Cc1cn2c(n1)CN(C1CCOC1)CC2 (stereo not given),-4.32%
18,CCn1cncc1CN1CCN(CC2(c3ccc(C)cc3)CC2)CC1,-29.9%
19,CCCN(CCC)C(=O)Cn1c(SC)nc2ccsc2c1=O,39.1%
20,Cc1ccc(N2CCN(C(=O)COc3ncccn3)CC2)nn1,-38.7%
21,CCn1nc(C)c(CN(CCOC)C(=O)c2ccc(=O)[nH]n2)c1C,-65%
22,COc1ccc(C)cc1NC(=O)c1coc(C)n1,60.9%

row,Compound,INHIBITION
1,Cc1ccc(C#N)c(N2CCC(c3nccn3Cc3cscn3)CC2)n1,23.9%
2,COc1ccc(-c2noc(CN3CCc4cncnc4C3)n2)cc1,40.3%
3,Cc1noc(C(C)N2CCN(CCN3CCCC3=O)CC2)n1 (stereo not given),-29.1%
4,Cc1nc(C)n(CC2CCCCN2c2ncnc3ccsc23)n1 (stereo not given),27.8%
5,NC(=O)c1cccc(C2CCN(c3ncccn3)CC2)n1,52.7%
6,CC(C)c1noc(CN(CCC2CCCCC2)CC(N)=O)n1,34%
7,O=C1NCCN(C(=O)CCN2CCCO2)C1c1cccc(F)c1 (stereo not given),5.15%
8,CC(C)c1csc(C2CCCN(C(=O)c3ccc[nH]3)C2)n1 (stereo not given),59.1%
9,CCn1cc(NC(=O)NCC(O)c2ccccc2)cn1 (stereo not given),-30.4%
10,COc1c[nH]c(C(=O)N2CCN(c3cccc(Cl)c3)CC2)cc1=O,38.8%
11,Cc1nccn1C1CCCN(C(=O)c2ccc(N(C)C)nn2)C1 (stereo not given),-22.9%
12,CN(c1ncc(S(N)(=O)=O)s1)C1CCc2ccccc2C1 (stereo not given),65.6%
13,Cc1ccc(C)c(CC(=O)NC2CCS(=O)(=O)CC2)c1,41.5%
14,O=C(NC1CCCc2nc(N3CCCCC3)ncc21)C1CCCC1 (stereo not given),40%
15,CC(=O)CCC(=O)N1CCC2(CC1)N=C(CCC(C)C)NC2=O,-40.7%
16,Cn1nc(CN2CCCCC2)c2c1CN(Cc1ccoc1)C2,11.3%
17,CN(c1ncnc2c1cnn2C)C1CCCN(c2cccnn2)C1 (stereo not given),-12.7%
18,CC(=O)c1cc(CC(=O)NCc2ccc(F)cc2)cs1,-38.2%
19,O=C(NCCN1CCOCC1)c1ccn(-c2ccc3ccccn23)n1,47.2%
20,CC(Cn1cccn1)NCc1nc(-c2cccnc2)no1 (stereo not given),86.8%
21,CC(C)NC(=O)Nc1nc2c(s1)CN(C(=O)NCc1cccs1)CC2,46.4%
22,Cc1ccccc1C(=O)N1CCC(n2nnc3cc(F)ccc32)CC1,-30.1%

row,Compound,INHIBITION
1,O=C(O)c1cccnc1CN1CCCCC1CCc1cccs1 (stereo not given),5.78%
2,CCc1nccn1CCCNc1nccc(-c2c(C)nn(C)c2C)n1,65.2%
3,FC(F)(F)c1ccc(-c2cnc(C3CCCN3)cn2)cc1 (stereo not given),34.675%
4,Cc1n[nH]c(C2CN(CC(=O)NCCc3ccccc3C)CCO2)n1 (stereo not given),43.1%
5,CC(C)(C)OC(=O)N1CCC(C(=O)NCCNc2ncccn2)CC1,-33.9%
6,CCOCC(=O)NCCC(O)c1ccoc1 (stereo not given),31.3%
7,c1cnc(N2CCC3(CCN(CC4CCCC4)CC3)C2)nc1,28.4%
8,CCN(C)C(=O)CCC(=O)c1cccs1,40.2%
9,O=C(CCCN1CCCCC1)N[C@H](C(=O)O)c1cccc(F)c1F,34.5%
10,COc1ccc(C(=O)NS(=O)(=O)c2cncc(Br)c2)cc1,-2.48%
11,O=c1oc(-c2cccs2)nn1CC(O)c1ccccc1F (stereo not given),35.4%
12,CN(Cc1cn2c(n1)CN(C1CCOCC1)CC2)Cc1ccco1,56.7%
13,COc1nn(C)c2c1CCCN(C(=O)c1cccc3cccnc13)C2,14%
14,CC(C)c1nc(CS(=O)(=O)Cc2noc(C3CC3)n2)cs1,47.6%
15,Cc1ccc(C(=O)N2CC[C@H](Oc3cccnc3C)[C@@H](O)CC2)s1,44.1%
16,Clc1cc(N2CCN(C3CCOCC3)CC2)nc2[nH]ccc12,5.91%
17,Cc1cc(C)n(CC2CCCN2C(=O)c2ccc3[nH]c(=O)[nH]c3c2)n1 (stereo not given),16.3%
18,CC(C)(C)c1n[nH]cc1CN1CCc2nc3ccsc3c(=O)n2CC1,50.6%
19,O=S(=O)(NCC(O)c1ccc(C(F)(F)F)cc1)C1CC1 (stereo not given),72.2%
20,COc1nsc2nc(C3CCCN3c3ncccn3)ccc12 (stereo not given),25.49%
21,COc1ncccc1CNCc1c(C)nn(C)c1N1CCOCC1,-10.1%
22,O=C(CCc1ccsc1)NCC1CCN(C2CC2)C1 (stereo not given),22.8%
